Experimental data from PubChem BioAssay (NCI).
This is part of a sample that, as a whole, favours compounds with a hit. Of some 83,000 tested, about 20% had one in any assay.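 A percent growth of 40 corresponds to 60% growth inhibition; 0 means no net growth; -100 means all cells died. Active threshold: below 10.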 Values without a mark were called inactive. The source made the active and inactive calls.

How the values were obtained:
Assay in all cases: NCI-60 one-dose screen, 48 h (100 = growth as untreated, 0 = no growth, -100 = all killed)
Settings in all cases: 10 µM
EKVX NSCLC = test system: EKVX NSCLC
SN12C renal = test system: SN12C renal
UO-31 renal = test system: UO-31 renal
TK-10 renal = test system: TK-10 renal
ACHN renal = test system: ACHN renal
CAKI-1 renal = test system: CAKI-1 renal
A498 renal = test system: A498 renal
CCRF-CEM leukemia = test system: CCRF-CEM leukemia
MOLT-4 leukemia = test system: MOLT-4 leukemia
SR leukemia = test system: SR leukemia
RPMI-8226 leukemia = test system: RPMI-8226 leukemia
OVCAR-8 ovarian = test system: OVCAR-8 ovarian
OVCAR-5 ovarian = test system: OVCAR-5 ovarian
OVCAR-4 ovarian = test system: OVCAR-4 ovarian
SK-OV-3 ovarian = test system: SK-OV-3 ovarian
IGROV1 ovarian = test system: IGROV1 ovarian
OVCAR-3 ovarian = test system: OVCAR-3 ovarian
HS 578T breast = test system: HS 578T breast
SK-MEL-2 melanoma = test system: SK-MEL-2 melanoma
NCI/ADR-RES ovarian = test system: NCI/ADR-RES ovarian

How did the growth (EKVX NSCLC) turn out when `C#C[C@]1(O)CCC2C3CCc4cc(OC5CCCC5)ccc4C3CC[C@@]21C` (stereo not given in full) was run?
Its growth is 86.3%.

What about the growth (SN12C renal) of the same compound?
Its growth is 70.9%.

And the growth (UO-31 renal)?
The growth was 72.5%.

And the growth (TK-10 renal)?
Its growth is 86.9%.

And the growth (ACHN renal)?
The growth was 73.3%.

What about the growth (CAKI-1 renal) of the same compound?
Its growth is 42%.

What about the growth (A498 renal) of the same compound?
Its growth is 85.1%.

And the growth (CCRF-CEM leukemia)?
Its growth is 85.4%.

What about the growth (MOLT-4 leukemia) of the same compound?
Its growth is 59.8%.

And the growth (SR leukemia)?
Its growth is 15.1%.

What about the growth (RPMI-8226 leukemia) of the same compound?
Its growth is 80.4%.

And the growth (OVCAR-8 ovarian)?
Its growth is 81.3%.

And the growth (OVCAR-5 ovarian)?
Its growth is 63.2%.

And the growth (OVCAR-4 ovarian)?
The growth was 92.9%.

What about the growth (SK-OV-3 ovarian) of the same compound?
The growth was 100%.

What about the growth (IGROV1 ovarian) of the same compound?
The growth was 101%.

And the growth (OVCAR-3 ovarian)?
The growth was 96.4%.

And the growth (HS 578T breast)?
Its growth is 85.6%.

For `COc1cc(-c2ccc(N=Nc3ccc4c(S(=O)(=O)O)ccc(N)c4c3O)c(OC)c2)ccc1N=Nc1ccc2c(S(=O)(=O)O)ccc(N)c2c1O`, which growth (SK-MEL-2 melanoma) is on record?
The growth was 102%.

What about the growth (SN12C renal) of the same compound?
Its growth is 123%.

What about the growth (TK-10 renal) of the same compound?
Its growth is 121%.

And the growth (ACHN renal)?
Its growth is 103%.

What about the growth (A498 renal) of the same compound?
Its growth is 124%.

What about the growth (CCRF-CEM leukemia) of the same compound?
Its growth is 105%.

What about the growth (MOLT-4 leukemia) of the same compound?
The growth was 122%.

What about the growth (SR leukemia) of the same compound?
The growth was 146%.

And the growth (RPMI-8226 leukemia)?
The growth was 115%.

What about the growth (OVCAR-8 ovarian) of the same compound?
Its growth is 99.6%.

And the growth (OVCAR-5 ovarian)?
Its growth is 111%.

What about the growth (OVCAR-4 ovarian) of the same compound?
The growth was 98.4%.

What about the growth (SK-OV-3 ovarian) of the same compound?
The growth was 91.4%.

What about the growth (OVCAR-3 ovarian) of the same compound?
Its growth is 109%.

And the growth (HS 578T breast)?
Its growth is 124%.

And the growth (NCI/ADR-RES ovarian)?
The growth was 109%.

What does the source list for `CCn1c(CSc2nc3ccccc3c(=O)n2CCc2ccccc2)n[nH]c1=S`?
growth (SK-MEL-2 melanoma): 103%; growth (SN12C renal): 104%; growth (UO-31 renal): 76.5%; growth (TK-10 renal): 98%; growth (ACHN renal): 96.8%; growth (CCRF-CEM leukemia): 83.9%; growth (MOLT-4 leukemia): 71%; growth (SR leukemia): 73.1%; growth (OVCAR-8 ovarian): 89.7%; growth (OVCAR-4 ovarian): 85.6%; growth (SK-OV-3 ovarian): 97.9%; growth (IGROV1 ovarian): 93.4%; growth (OVCAR-3 ovarian): 102%; growth (HS 578T breast): 91%; growth (NCI/ADR-RES ovarian): 73.7%

With `COc1ccc(-c2nn(-c3cccc(Cl)c3)cc2C=C(C#N)C#N)cc1` as the compound, how does the growth (SK-MEL-2 melanoma) read?
Its growth is -39.4% (active).

What about the growth (SN12C renal) of the same compound?
The growth was 10.4%.

What about the growth (UO-31 renal) of the same compound?
Its growth is 11.9%.

What about the growth (TK-10 renal) of the same compound?
Its growth is -3.05% (active).

And the growth (ACHN renal)?
Its growth is 9.38% (active).

And the growth (CCRF-CEM leukemia)?
The growth was -27.3% (active).

What about the growth (MOLT-4 leukemia) of the same compound?
Its growth is -45.9% (active).

And the growth (SR leukemia)?
Its growth is -61.6% (active).

And the growth (OVCAR-8 ovarian)?
Its growth is 24.2%.

What about the growth (OVCAR-5 ovarian) of the same compound?
The growth was 29%.

What about the growth (OVCAR-4 ovarian) of the same compound?
Its growth is 7.22% (active).

And the growth (SK-OV-3 ovarian)?
Its growth is -0.205% (active).

And the growth (IGROV1 ovarian)?
Its growth is 12.2%.

What about the growth (OVCAR-3 ovarian) of the same compound?
The growth was -23.6% (active).

What about the growth (HS 578T breast) of the same compound?
Its growth is 24.5%.

What about the growth (NCI/ADR-RES ovarian) of the same compound?
The growth was 2.52% (active).

What does the source list for `CCCCc1oc2ccccc2c1C(=O)c1cc(I)c(OCCN(CC)CC)c(I)c1`?
growth (EKVX NSCLC): 3.63% (active); growth (SN12C renal): 5.13% (active); growth (UO-31 renal): -37% (active); growth (TK-10 renal): -40.5% (active); growth (ACHN renal): 20%; growth (CAKI-1 renal): -21% (active); growth (A498 renal): -47.3% (active); growth (CCRF-CEM leukemia): -32.2% (active); growth (MOLT-4 leukemia): -54.3% (active); growth (SR leukemia): -51.8% (active); growth (RPMI-8226 leukemia): -29.5% (active); growth (OVCAR-8 ovarian): -10% (active); growth (OVCAR-5 ovarian): -36% (active); growth (OVCAR-4 ovarian): 10.3%; growth (SK-OV-3 ovarian): -38.1% (active); growth (IGROV1 ovarian): 29.5%; growth (OVCAR-3 ovarian): 12%; growth (HS 578T breast): -19.3% (active); growth (NCI/ADR-RES ovarian): -20.3% (active)

How did the growth (EKVX NSCLC) turn out when `CCCCCOC(=O)Nc1nc(=O)n(C2O[C@H](C)[C@@H](O)[C@H]2O)cc1F` (stereo not given in full) was run?
Its growth is 99.2%.

What about the growth (SN12C renal) of the same compound?
The growth was 99.5%.

And the growth (UO-31 renal)?
The growth was 82.1%.

And the growth (TK-10 renal)?
The growth was 98.5%.

And the growth (ACHN renal)?
The growth was 99.6%.

And the growth (CAKI-1 renal)?
The growth was 90.5%.

And the growth (A498 renal)?
Its growth is 82.3%.

And the growth (CCRF-CEM leukemia)?
The growth was 96.7%.

What about the growth (MOLT-4 leukemia) of the same compound?
Its growth is 103%.

And the growth (SR leukemia)?
Its growth is 101%.

And the growth (RPMI-8226 leukemia)?
Its growth is 101%.

What about the growth (OVCAR-8 ovarian) of the same compound?
Its growth is 92.3%.

What about the growth (OVCAR-5 ovarian) of the same compound?
The growth was 104%.

And the growth (OVCAR-4 ovarian)?
Its growth is 109%.

What about the growth (SK-OV-3 ovarian) of the same compound?
The growth was 93.4%.

What about the growth (IGROV1 ovarian) of the same compound?
Its growth is 107%.

And the growth (OVCAR-3 ovarian)?
Its growth is 106%.

And the growth (HS 578T breast)?
Its growth is 104%.

And the growth (NCI/ADR-RES ovarian)?
Its growth is 96.4%.

Which growth (SK-MEL-2 melanoma) does the source give for `O=C1C=C(Nc2cccc(Br)c2)c2ccccc2C1=O` here?
Its growth is 7.56% (active).

And the growth (SN12C renal)?
Its growth is 53.6%.

And the growth (TK-10 renal)?
Its growth is 89.8%.

What about the growth (ACHN renal) of the same compound?
The growth was 50.8%.

And the growth (CAKI-1 renal)?
Its growth is 78.3%.

And the growth (A498 renal)?
Its growth is 88.6%.

And the growth (CCRF-CEM leukemia)?
The growth was 81.4%.

And the growth (MOLT-4 leukemia)?
Its growth is 81%.

And the growth (SR leukemia)?
The growth was 56.8%.

And the growth (RPMI-8226 leukemia)?
The growth was 63.1%.

And the growth (OVCAR-8 ovarian)?
The growth was 69.5%.

What about the growth (OVCAR-5 ovarian) of the same compound?
The growth was 73.1%.

And the growth (OVCAR-4 ovarian)?
Its growth is 77.6%.

What about the growth (SK-OV-3 ovarian) of the same compound?
Its growth is 25.7%.

What about the growth (OVCAR-3 ovarian) of the same compound?
The growth was 38.9%.

And the growth (HS 578T breast)?
The growth was 38.5%.

And the growth (NCI/ADR-RES ovarian)?
The growth was 71.1%.

With `COc1ccc(-c2nn(-c3cccc(Cl)c3)cc2/C=C2\NC(=S)N(c3ccc(Cl)cc3)C2=O)cc1` as the compound, how does the growth (SK-MEL-2 melanoma) read?
Its growth is -26.3% (active).

And the growth (SN12C renal)?
Its growth is 20.4%.

And the growth (UO-31 renal)?
The growth was 53.6%.

And the growth (TK-10 renal)?
Its growth is 27.7%.

And the growth (ACHN renal)?
Its growth is 51.1%.

What about the growth (CCRF-CEM leukemia) of the same compound?
The growth was 21.9%.

And the growth (MOLT-4 leukemia)?
The growth was -22.9% (active).

And the growth (SR leukemia)?
The growth was -69.6% (active).

And the growth (OVCAR-8 ovarian)?
Its growth is 21.9%.

And the growth (OVCAR-5 ovarian)?
Its growth is 53.7%.

And the growth (OVCAR-4 ovarian)?
The growth was -62.1% (active).

And the growth (SK-OV-3 ovarian)?
The growth was -47.8% (active).

What about the growth (IGROV1 ovarian) of the same compound?
Its growth is -16.2% (active).

And the growth (OVCAR-3 ovarian)?
The growth was 0.69% (active).

And the growth (HS 578T breast)?
The growth was 25.8%.

And the growth (NCI/ADR-RES ovarian)?
The growth was 7.34% (active).

For `C[C@@H](O)[C@H]1C(=O)N2C(C(=O)O)=C(SCCN=CN)C[C@H]12`, which growth (EKVX NSCLC) is on record?
Its growth is 7.62% (active).

What about the growth (SN12C renal) of the same compound?
Its growth is 2.27% (active).

What about the growth (UO-31 renal) of the same compound?
The growth was -50.4% (active).

And the growth (TK-10 renal)?
The growth was -0.459% (active).

And the growth (ACHN renal)?
The growth was -30.6% (active).

And the growth (CAKI-1 renal)?
Its growth is -28.2% (active).

And the growth (A498 renal)?
The growth was -36.4% (active).

And the growth (CCRF-CEM leukemia)?
The growth was 4.2% (active).

And the growth (MOLT-4 leukemia)?
Its growth is -13.9% (active).

What about the growth (SR leukemia) of the same compound?
The growth was -5.48% (active).

What about the growth (RPMI-8226 leukemia) of the same compound?
The growth was -3.62% (active).

What about the growth (OVCAR-8 ovarian) of the same compound?
Its growth is -10.1% (active).

What about the growth (OVCAR-5 ovarian) of the same compound?
Its growth is 3.52% (active).

What about the growth (OVCAR-4 ovarian) of the same compound?
The growth was -2.15% (active).

And the growth (SK-OV-3 ovarian)?
Its growth is 2.23% (active).

What about the growth (IGROV1 ovarian) of the same compound?
Its growth is -5.16% (active).

What about the growth (OVCAR-3 ovarian) of the same compound?
The growth was -15% (active).

And the growth (HS 578T breast)?
The growth was 24.3%.

What about the growth (NCI/ADR-RES ovarian) of the same compound?
The growth was -13.9% (active).
